BAZ2B inh: inhibitors of human BAZ2B bromodomain | 4.4% of 360,000 active | AlphaScreen BAZ2B-H3K14Ac peptide displacement | AID 504333 | Potency, µM (highest dose often 114 µM), most hits filed as inhibitors | Q9UIF8; note: nearly all actives have a fitted effect of over 60% in size
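Inhibition is scored as reduced AlphaScreen emission. The BAZ2B/b-H3(5-23)K14Ac complex (50 nM each) in PBS pH 7.4, 0.01% Tween-20 meets compound (up to 110 uM) for 30 min at RT before bead addition.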
TDP1 block: blocks human tyrosyl-DNA phosphodiesterase 1; Q9NUW8; recombinant TDP1, AlphaScreen DNA substrate cleavage; Potency, µM (highest dose often 130 µM), actives largely listed as inhibitors; 0.28% of 350,000 active; note: nearly all actives have a fitted effect of over 40% in size
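Here, a 5' biotin and 3' phosphotyrosine-FITC DNA oligonucleotide reports Tdp1 activity: intact substrate bridges AlphaScreen beads, while cleavage leaves a 3' phosphate and drops signal. All incubations at room temperature.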
JMJD2A Tudor: inhibitors of human JMJD2A Tudor domain | O75164 | AlphaScreen JMJD2A-Tudor / H3K4me3 peptide binding | Potency, µM (titrated, usually from 114 µM), actives largely listed as inhibitors | 4.4% of 390,000 active | AID 504339; note: nearly all actives have a fitted effect of over 50% in size
HP1b chromo inh: inhibitors of HP1-beta chromodomain binding to methylated histone tails. AlphaScreen HP1-beta / biotin-H3K9me3 peptide binding. Potency, µM (titrated, usually from 114 µM), hits mostly inhibitors. 0.56% of 390,000 active. AID 540317; note: nearly all actives have a fitted effect of over 70% in size
Target sequence (P83916 whole entry, looked up): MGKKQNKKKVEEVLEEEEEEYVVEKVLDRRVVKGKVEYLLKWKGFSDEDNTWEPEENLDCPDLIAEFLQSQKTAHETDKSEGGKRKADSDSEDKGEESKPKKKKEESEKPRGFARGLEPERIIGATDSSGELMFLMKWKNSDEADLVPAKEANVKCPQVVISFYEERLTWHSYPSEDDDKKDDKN
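AlphaScreen: HP1-beta (50 nM) preformed 30 min with biotin-H3(1-18)K9me3 peptide (50 nM) in PBS pH 7.4, 0.01% Tween-20. Compound added for 30 min at RT, then streptavidin donor/nickel chelate acceptor beads (10 ug/mL) for 30 min.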
G9a block: G9a (human) methyltransferase inhibition; 8.8% of 350,000 active; G9a H3K9 monomethylation, AlphaScreen, 2 h; AID 504332; Potency, µM (series often up to 102 µM), hits mostly inhibitors; Q96KQ7; note: nearly all actives have a fitted effect of over 75% in size
Target sequence (Q96KQ7 913-1193 limits assumed): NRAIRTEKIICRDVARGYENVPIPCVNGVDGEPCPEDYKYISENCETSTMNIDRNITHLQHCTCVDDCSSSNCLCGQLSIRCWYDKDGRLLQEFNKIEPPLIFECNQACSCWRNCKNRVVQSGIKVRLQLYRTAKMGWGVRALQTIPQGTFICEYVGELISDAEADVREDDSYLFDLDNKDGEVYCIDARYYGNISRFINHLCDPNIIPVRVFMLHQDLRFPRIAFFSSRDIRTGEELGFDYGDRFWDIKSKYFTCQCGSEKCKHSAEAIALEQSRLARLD
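Step 1: enzyme (final 20 nM) with compound, 15 min RT. Step 2: substrate peptide 500 nM and SAM 20 uM, 2 h RT. Step 3: anti-H3K9me1 antibody and AlphaScreen beads, 10 min, then plate read.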
Sfp PPTase inh: blocks B. subtilis Sfp PPTase activity | Q9F4F7 | Biochemical Sfp PPTase activity, qHTS | Potency, µM, hits mostly inhibitors | 3.5% of 310,000 active;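 note: the enzyme is Sfp with the accession as filed and its product quenches rhodamine fluorescence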
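Buffer: 50 mM Hepes-Na pH 7.6, 10 mM MgCl2, 0.01% Nonidet P-40, 0.01% BSA. Enzyme 15 nM, pre-exposed to compound 15 min; substrates then added and fluorescence change tracked over 30 min.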
Large screens that a line does not name were inactive. Most compounds without a hit are left out; they make up all but 12% or so of the library. Calls come from the whole dose curve; as a rule, active = well fitted curve in the direction sought with a large enough effect; inconclusive = small, poorly fitted or top-dose-only effect, or another doubt; inactive = no such curve, though single readings can be large; an effect the other way counts as inactive or inconclusive.

CCCCNC(=O)c1cc2cccc([N+](=O)[O-])c2[nH]1	BAZ2B inh inconclusive, G9a block 50.1µM
OC(CNCCc1ccc(C(F)(F)F)cc1)COc1ccc2ccccc2c1 (stereo not given)	Sfp PPTase inh 18µM
COc1c(OC2OC(C(=O)O)C(O)C(O)C2O)cc(O)c2c(=O)cc(-c3ccccc3)oc12 (stereo not given)	JMJD2A Tudor inconclusive, Sfp PPTase inh 40µM (no result: TDP1 block)
COc1ccc2[nH]cc(CCNc3cc(-c4ccccc4C(F)(F)F)ncn3)c2c1	Sfp PPTase inh 79.4µM (no result: BAZ2B inh, JMJD2A Tudor, HP1b chromo inh, G9a block)
Nc1cccn2c(-c3ccc(Cl)c(Cl)c3)cnc12	BAZ2B inh 39.8µM, JMJD2A Tudor 50.1µM, HP1b chromo inh inconclusive, G9a block 44.7µM
O=C(CCc1ccccc1)Oc1ccccc1[N+](=O)[O-]	none (no result: BAZ2B inh, TDP1 block, G9a block, Sfp PPTase inh)
CCN(CC)CCNC(=O)c1ccc(NC(=O)c2ccc(Cl)c(S(=O)(=O)Nc3ccccc3OC)c2)cc1	G9a block 50µM (no result: JMJD2A Tudor, HP1b chromo inh)
COCCNC(=O)C(c1ccc(C)cc1)N(C(=O)C(=O)NC1CCCC1)c1ccc2c(c1)OCCO2 (stereo not given)	none
O=C(CC1(O)C(=O)N(CCc2ccccc2)c2ccc(Br)cc21)c1ccccc1 (stereo not given)	none (no result: TDP1 block, Sfp PPTase inh)
COc1ccc(CNC(=O)Nc2cn(CC(C)C)c(=O)c3ccccc23)cc1	G9a block inconclusive (no result: Sfp PPTase inh)
O=C(O)CN1C(=O)/C(=C/c2ccc(SCc3ccccc3)o2)SC1=S	BAZ2B inh 25.1µM, JMJD2A Tudor 56.2µM, HP1b chromo inh inconclusive, G9a block 17.8µM, Sfp PPTase inh 14.1µM (no result: TDP1 block)
COCCCN1C(=O)C(=O)/C(=C(/O)c2ccc(C)cc2)C1c1ccccc1 (stereo not given)	JMJD2A Tudor inconclusive, G9a block 50µM
COc1ccc(N2CCN(C(=O)c3ccc(C)c(Cl)c3)CC2)cc1	BAZ2B inh inconclusive, JMJD2A Tudor inconclusive, G9a block inconclusive
O=C(CSc1nnc(C2CCCCC2)n1Cc1ccccc1)NCc1ccco1	JMJD2A Tudor 28µM, HP1b chromo inh inconclusive, G9a block inconclusive
COc1ccccc1CNC(=S)NCCc1ccccc1	none
Cc1nc2scc(-c3cccs3)c2c(=O)[nH]1	G9a block inconclusive, Sfp PPTase inh 45µM
Cc1c(NC(=O)c2ccco2)c(=O)n(-c2ccccc2)n1C	none
O=C(NCc1ccco1)/C(=C\c1ccco1)NC(=O)c1ccco1	G9a block 45µM, Sfp PPTase inh 45µM
COc1cccc(NC(=O)Nc2cccc(C(=O)O)c2)c1	none
CC(C)c1ccc(N(CC(=O)O)S(=O)(=O)c2cccnc2)cc1	JMJD2A Tudor 89µM
Cc1ccccc1Nc1c(-c2ccsc2)nc2c(C)cccn12	none (no result: Sfp PPTase inh)
COc1ccc(-c2noc(CN(C(=O)C(C)Oc3ccc(C)cc3)C(C)C)n2)cc1 (stereo not given)	none (no result: Sfp PPTase inh)
Cn1nnnc1Sc1ncnc2scc(-c3ccccc3F)c12	none (no result: BAZ2B inh, TDP1 block, HP1b chromo inh, G9a block, Sfp PPTase inh)
N#Cc1c(Nc2ccc(Cl)cc2)s[nH]c1=O	JMJD2A Tudor 79.4µM, Sfp PPTase inh 50.1µM (no result: TDP1 block, G9a block)
CCSc1nc(-c2ccc(OC)cc2)cc(-c2ccccc2)c1C#N	TDP1 block inconclusive
COC(=O)C(CC(=O)O)NCc1ccco1 (stereo not given)	BAZ2B inh inconclusive, JMJD2A Tudor 20µM, Sfp PPTase inh inconclusive (no result: G9a block)
OCc1ccccc1CN1CCCCCC1	none (no result: BAZ2B inh, TDP1 block, G9a block, Sfp PPTase inh)
Cc1ccc2nc(NCCNC(=O)c3ccccc3)c(C#N)cc2c1	none (no result: TDP1 block, G9a block)
O=C(COC(=O)/C=C/c1ccc(C(F)(F)F)cc1)NCC1CCCO1 (stereo not given)	none (no result: Sfp PPTase inh)
CN(CC1CCCN(CCc2ccc(Cl)cc2)C1)C(=O)c1ccc2nc[nH]c2c1 (stereo not given)	none
COc1ccc(/C=C/C(=O)NNC(=O)c2cc(C)oc2C)cc1	none (no result: TDP1 block, Sfp PPTase inh)
Nc1nnnn1/N=C/c1cc(Br)ccc1O	JMJD2A Tudor 28µM (no result: BAZ2B inh, TDP1 block, G9a block, Sfp PPTase inh)
CCOc1ccc(S(=O)(=O)N2CCCCC2)cc1NC(=O)C1=COCCO1	G9a block inconclusive (no result: Sfp PPTase inh)
Cc1cc(C(=O)c2ccc3ccccc3c2)c(C)o1	none (no result: BAZ2B inh, TDP1 block, G9a block, Sfp PPTase inh)
COc1ccc(/C=c2\sc3nc(-c4ccccc4)c(-c4ccccc4)n3c2=O)cc1OC	BAZ2B inh inconclusive, G9a block 35µM, Sfp PPTase inh 18µM
CCc1ccccc1NC(=O)CSc1nnc(-c2nonc2NC(C)=O)n1C	none (no result: Sfp PPTase inh)
COc1cc(N(C)C)ccc1C=c1c2ccccc2n2c1cc(-c1ccccc1)[n+]2C	JMJD2A Tudor 18µM, HP1b chromo inh inconclusive (no result: BAZ2B inh, TDP1 block, G9a block, Sfp PPTase inh)
COc1ccc2c(c1)c(=O)oc1cc3oc(C)c(C)c3cc12	BAZ2B inh 56.2µM, G9a block inconclusive (no result: TDP1 block, JMJD2A Tudor, HP1b chromo inh)
O=C(O)CS(=O)(=O)c1ccc(C(F)(F)F)cn1	none
O=C(NCc1ccccc1)c1ccc2c(=O)n(CCCN3CCCC3=O)c(=S)[nH]c2c1	G9a block 45µM
OC(CNC1CCCc2ccccc21)COc1ccc2ccccc2c1 (stereo not given)	BAZ2B inh inconclusive, HP1b chromo inh inconclusive, G9a block 10µM
CCC(C)Sc1nnc(CSc2nc(C)cc(C)n2)n1C (stereo not given)	none
O=C(NC(=S)Nc1cccc2cc(O)ccc12)c1ccccc1Br	BAZ2B inh inconclusive, JMJD2A Tudor inconclusive, G9a block 32µM
Cc1ccc(C(=O)c2sc(Nc3ccc(F)cc3)nc2N)c(C)c1	BAZ2B inh 39.8µM, JMJD2A Tudor 79.4µM, HP1b chromo inh inconclusive, G9a block inconclusive (no result: Sfp PPTase inh)
COc1ccccc1C(CC(=O)O)NS(=O)(=O)c1ccc2c(c1)N(C(C)=O)CC(C)O2 (stereo not given)	none (no result: G9a block)
CCN(C[C@H]1N[C@@](C)(C(=O)OC)[C@H]2C(=O)N(C)C(=O)[C@@H]12)C(=O)Nc1ccc(C)cc1	none (no result: BAZ2B inh, G9a block, Sfp PPTase inh)
CCn1c(CNC(=O)COc2ccc(C(C)C)cc2)nnc1SCC(=O)Nc1cc(F)ccc1C	JMJD2A Tudor 28µM, G9a block inconclusive
CCOC(=O)c1c(N)sc(C(=O)OC)c1C	Sfp PPTase inh 56.2µM (no result: G9a block)
CC1Sc2ccc(S(=O)(=O)N3CCC(C(=O)Nc4ccc(Cl)cc4)CC3)cc2NC1=O (stereo not given)	none (no result: G9a block)
O=C(CSc1ccc(S(=O)(=O)N2CCCCC2)cn1)Nc1ccccc1Br	none (no result: Sfp PPTase inh)
CCOC(=O)C1=C(C)NC2=C(C(=O)c3ccccc32)C1c1ccc([N+](=O)[O-])o1 (stereo not given)	BAZ2B inh 11µM, JMJD2A Tudor 22µM, HP1b chromo inh 50µM, Sfp PPTase inh 35µM (no result: G9a block)

From PubChem BioAssay
